Laboratory results from PubChem BioAssay (NCI).
Compounds without any hit were thinned out: in the full panel of roughly 83,000, 20% have a hit.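 Step 1: grow cells in 96-well plates. Step 2: add test compound at a single concentration. Step 3: incubate 48 h. Step 4: record percent growth.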 Active and inactive are the calls of the source. Rule for the calls: active = growth percent below 10; inactive = the rest.

Tests used:
Assay in all cases: NCI-60 one-dose screen, 48 h (100 = growth as untreated, 0 = no growth, -100 = all killed)
Settings in all cases: 10 µM unless noted
[1] = tested on: BT-549 breast
[2] = tested on: MDA-MB-435 melanoma
[3] = tested on: SW-620 colon
[4] = tested on: MCF7 breast
[5] = tested on: HCT-116 colon
[6] = tested on: HCC-2998 colon
[7] = tested on: KM12 colon

Measured: growth

Cc1cc2nc3c4cc(Cl)ccc4n(CC(=S)NCCN(C)C)c3nc2cc1C
inactive: [1] 75%
active: [2] -92.4% | [3] -91.4% | [4] -81.5% | [5] -94.2% | [6] -82.9% | [7] -60.2%

CN(C)c1ccc(-c2c(NC(C)(C)C)nc3c(OCCc4ccccc4)cccn23)cc1
active: [4] 1.49% | [5] 8.37% | [7] 6.85%
inactive: [1] 42.3% | [2] 24% | [3] 12.4% | [6] 13%

Cc1cccc(/C=C/c2nn3c(-c4ccco4)nnc3s2)c1
inactive: [1] 90.8% | [2] 95.8% | [3] 101% | [4] 78.5% | [5] 106% | [6] 95% | [7] 105%

CC(C)(C)Nc1nc2c(OCCc3ccccc3)cccn2c1-c1cccc(F)c1
active: [2] 2.41% | [3] 9.7% | [4] -13.4% | [5] -32.8% | [6] 4.84% | [7] 4.77%
inactive: [1] 11.8%

Cc1cc(C(NC(=O)CCCCCNc2cccc3c2C(=O)N(C2CCC(=O)NC2=O)C3=O)c2cccnc2)c(O)c2ncccc12 (stereo not drawn)
active: [1] -30.8% | [6] 2.27%
inactive: [2] 30.7% | [3] 13.3% | [4] 12.2% | [5] 24.8% | [7] 17.6%

CN(C)CCCOc1c2ccc(Cl)cc2nc2c1oc1ccc(Cl)cc12
inactive: [1] 45.6% | [5] 10.8%
active: [2] -10.2% | [3] -82.9% | [4] -80.9% | [6] -67.9% | [7] -62.3%

C=CCn1c(SCC(=O)c2ccccc2)nnc1-c1c[nH]c2ccccc12
inactive: [1] 109% | [2] 105% | [3] 96.1% | [4] 97.2% | [5] 97.5% | [6] 111% | [7] 112%

Cn1cc(-c2cc(N)n3nc(-c4cn(C)c5ccc(Cl)cc45)cc3n2)c2cc(Cl)ccc21
inactive: [1] 117% | [2] 16.5% | [3] 14.6% | [4] 17.3% | [5] 75.5% | [6] 98.4% | [7] 60.1%

NC(=O)c1cc(-c2ccc3ncnc(N4CCc5cc(F)c(Cl)cc54)c3c2)cnc1N
inactive: [2] 25.2% | [3] 35.9% | [4] 11% | [5] 19.3% | [6] 37.5% | [7] 29.9%
active: [1] -13.5%

O=C(CSc1nnc(-c2ccc3nc(-c4ccc(Cl)cc4)[nH]c3c2)o1)Nc1ccc(C(=O)/C=C/c2ccc(Cl)cc2)cc1
inactive: [1] 99.6% | [2] 99.9% | [3] 103% | [4] 55.2% | [5] 77.8% | [6] 116% | [7] 99.3%

CC(=O)Oc1ccccc1C(=O)Nc1cc(C(C)C)ccc1C
active: [4] 9.56%
inactive: [1] 37.5% | [2] 11.1% | [3] 23.8% | [5] 11.3% | [6] 20.5% | [7] 11.1%

O=C1Nc2cc(Cl)ccc2/C1=C\c1ccc(OCc2ccc([N+](=O)[O-])cc2)cc1
inactive: [1] 77.5% | [2] 80.2% | [3] 76.8% | [4] 61.3% | [5] 68.2% | [6] 82.8% | [7] 64.6%

COc1ccc(-c2nc3ccc(-c4nnc(SCC(=O)Nc5ccc(C(=O)/C=C/c6ccc(Cl)cc6)cc5)o4)cc3[nH]2)cc1OC
inactive: [1] 106% | [2] 106% | [3] 105% | [4] 75.9% | [5] 101% | [6] 124% | [7] 104%

N#Cc1c(-c2ccc(F)cc2)nc2c(C#N)c(Nc3ccccc3)nn2c1N
inactive: [1] 109% | [2] 95.5% | [3] 106% | [4] 91.7% | [5] 105% | [6] 109% | [7] 97.9%

COC(=O)C(C)NS(=O)(=O)/N=C1\NC(=O)NC1=C(Cl)Cl (stereo not drawn)
inactive: [1] 109% | [2] 105% | [3] 124% | [4] 98% | [5] 102% | [6] 113% | [7] 105%

COc1cccc(OC)c1-c1nnn(C)c1C(=S)N1CCN(c2ccc([N+](=O)[O-])cc2Cl)CC1
inactive: [1] 91.7% | [2] 102% | [3] 101% | [4] 85.7% | [5] 88.2% | [6] 96.7% | [7] 108%

C#C[C@]1(O)CC[C@H]2[C@@H]3CC=C4c5sc(Nc6ccc(Cl)cn6)nc5CC[C@]4(C)[C@H]3CC[C@@]21C
inactive: [1] 32.9% | [2] 41.4% | [3] 29.5% | [4] 17.6% | [5] 34.5% | [6] 80% | [7] 38.9%

C#Cc1nc(C2=C(C)/C(=N/OCc3ccccc3)CC2)cs1
inactive: [1] 58.1% | [2] 80.1% | [3] 85.6% | [4] 49.5% | [5] 40.6% | [6] 99.8% | [7] 19.6%

O=C(CSc1nccc(=O)[nH]1)Nc1ccc(-c2nc3ccccc3[nH]2)cc1
inactive: [1] 103% | [2] 111% | [3] 116% | [4] 103% | [5] 106% | [6] 116% | [7] 86.3%
